Results as given in PubChem BioAssay AID1508600 (Functional Genomics Laboratory (NCATS/FGL), 2020).
The whole screen tested about 53,000 sequences, of which about 3,700 (7%) were called active.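 Rule for the calls: active = gene knockdowns whose robust z-score for IL-1 alpha signal is at least 2 or at most -2, so actives lie on both sides; inactive = the rest.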 The sample as a whole holds a higher share of actives than the screen did.

experiment: Components of the Cytosolic LPS Sensing Pathway: Gene Identification via Genome-wide siRNA Screen; conditions: RAW264.7 macrophages, IL-1a HTRF, actives lie on both sides, screened at 100 nM (by protocol), cells primed 5 h with Pam3CSK4 first;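 note: robust z of the log signal after scaling to non-targeting control siRNA wells of the plate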
In short: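 RAW264.7; siRNA 100 nM final, RNAiMAX, 48h 37 degrees C; Pam3CSK4 5 h; LipidA + TransIT-TKO 24 h; IL-1a HTRF; CellTiter-Glo viability; robust z vs negative-control median.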

z-score, inactive:
GAGCAUCUGUGUAGAAGUGTT against Thrsp 0.786
GGUAACUUUGAACUGAUCCTT against 1700030J22Rik -1.17
GGAGAUUAUCACAACUAUUTT against Sash3 0.845
GGGAAUAGCAAAUAAAGCATT against Lztr1 -0.674
GGGAGAUUCAUUUUCCCAGTT against Rnf43 0.0663
GGUCAAGAGUGCCCUAAAATT against Olfr398 -1.63
GCCGUUGCCUUUCAAGGGATT against Inhbe -0.112
GCUAAGCGAAGAGUUUAACTT against Dlgap3 0.691
GGACAAGUCGAGUUUCAAGTT against Zfp503 1.98
GGUCUCCCUUCAGUAUGAGTT against Cela3b -0.602
GGUGUACGAGAUCCAGGACTT against Eif3l -0.699
GGAAAAUAAGCUAAGGAAGTT against Peg12 -0.018
GCUCAAAAAACCGAAAUGATT against Cd274 -1.03
GCAGAUAAGAGUUCAAAUCTT against Oxa1l -0.499
GGGAUAGUUACCUAAGACATT against Adarb2 0.593
UACUUAGGCCCUUGAGCAUTT against Timm10 0.725
GGAUGUGAAUGAGUGUGAGTT against Fbln7 0.368
CGAUACUGUGCAAAGAAUCTT against Nepro 0.231
GAGAACCAGGCUAUGUCUGTT against Defa-rs10 0.623
CCGUUAAGUAGCUGGAAGATT against Ubl4b 0.488
CCAGACAUCGUGCUUUACATT against Chrna3 1.42
GGACAGUGAAGAGGAUUCCTT against Anapc15 -0.988
CCCAGAAUUAAACAUAGCUTT against Rrh 0.0181
CCUAGUCCCUCUGUCUCUUTT against Kctd13 -1.79
GGUCACACUUUCUUUGGAATT against Tcf25 0.775
CGGCGUGUUUAUUUGCUAUTT against Rab27a -1.38
GGCGAGUUCCAGAUUCUUCTT against Car3 1.69
GGUUCCACUAAUCUUUUUATT against Mark3 0.696
GCAAAAGUAGAAGAACAACTT against Ccnt1 -0.172
GCAAGUUAACCAGACCCAATT against Mro 0.709
GCUUCUGUAAAUCCCAUAUTT against Olfr26 -0.0814
GGUGAUUGGUGUAAAAUCUTT against Gdi2 -1.15
GCUCAAAUUGAGUCCUUAUTT against Ccdc122 -0.548
GGCAGUUGAUUCCUUUAAATT against Baz1a 0.0425
GCACAGACAUCUUUUGCCATT against Man2a2 -1
GGUGUACAACUCCUAUAGGTT against P2ry13 0.24
GCUCUGUUUUUAACCAUCCTT against Ccnt2 0.227
GGAAAGACCAUUCUGUAUUTT against Vps37d -1.54
GGGACUCUUCUACGAGUUUTT against Lims2 0.836
GGCCUGGAUGGAAAUUUGCTT against Fabp4 -0.851
GGGAAAGUUAAUAUCAAGATT against Ephb4 0.185
GCUACCUCAACAUGGAUGCTT against Pcca 1.16
GGGAGAUCUCCAACACCAATT against Dipk1b -1.02
GGACUCAAAACCAUUUACATT against Dram1 -1.13
GCAACACGGCGGAAUAAAGTT against Washc1 -0.336
GGAGCUUCUUUUCCCUCUATT against Gcgr -0.684
GCACGUACUGUUCUAGAAGTT against Kcng4 1.48
GGUCAACCAUUCCUCUUGATT against Ccdc9b 0.409
GGCGCACAAAGCUGUUCUUTT against Zbtb43 -0.87
GGACACCAUUGGCUCCUUATT against Tmub1 1.63
GGAACUUAAGACUUUCAAGTT against Abcf2 0.904
GGUGAGCAAAGCCAAGAAGTT against Sgpl1 -1.42
GGUGAAUUUCCUUCUACAUTT against Tas1r1 -1.56
GCCAAAAAAGCUGUCAGUUTT against Nkx2-3 -1.11
GGACAGCAGUAAAUAUACUTT against Coq3 0.423
CCCUAACUCUGUUAAUGCATT against Casp14 -0.627
GCGGGCCAUGACAAUUACUTT against Slc45a1 0.566
GGGCAAUGGAAGAAUUCCUTT against BC030500 -1.69
CGAAAACAGUACGAUGCUUTT against Dnajb11 1.03
CGAGGGUCUGAAAAAUUACTT against Ighg 1.28
GGAUACCUAGUUCUUAGUUTT against Mageb18 0.151
GCCUAUGGGUCAUUUCAAATT against Dock11 -0.968
GGAGAAAAGAGUUUGCCCGTT against Wfdc12 -0.329
GCAUUUCGAAGUGCCCUUGTT against Gpr146 1.22
GCAAGAAGUAAUCAACUUUTT against Cnot9 -0.997
GGUCCACUUGCCAUCUAUUTT against Zfp54 -1.09
GGAGAGGAACAGGAACAGATT against Ankrd9 0.557
CGACAUAGCUUCUGUACUGTT against Spaca9 -1.42
GGAAAGAAACUAAGGAAAATT against Arhgap15 0.628
CCAAAGUUCCCUUAGCCAUTT against Cntrob 0.12
GCAGAGUCUGGAUCAACAUTT against Efcab14 -0.583
GGAAGUACAGAAUUUUGAATT against Sft2d2 1.46
GGUCUUCUUCGUGUUCAUCTT against Olfr281 -0.0815
GAGGGUGUGCAUUCUUCUATT against Olfr1242 -0.766
CCAAUAACUACUCAUACCCTT against Ints1 0.105
GCUCCUACUGUCCAGCAAUTT against Dusp18 -0.642
CGAUGCUGACUGAGAUCAUTT against Rad23a 1.39
GCAAUUCCACGUAUGGAUUTT against Olfr652 0.336
CCGAAGCCUUGAAAGCAGUTT against Shq1 0.302
CCGCAAAGUGAGCAAGGUGTT against Id1 -0.63
GGAGAUCUUAGAGAAAUUATT against Pak1 -0.956
GGCCUUAGUUUAUACAUGUTT against Dusp18 0.628

z-score, active:
CCGUGGGUUUUUUGAAUCUTT against Slc6a1 2.63
GGUGGAAGCACAGAGUUGCTT against Prdm15 2.14
CCACUCAAGCGGUAAGGAUTT against Slc22a1 4.16
GGUGACACUCAAGGUGUCATT against Ldlrap1 2.23
CCUGAUCUCAGCCUAUACUTT against Rapgef6 -2.26
CGUGGAGAGAUCAAUCCCGTT against Adad1 -2.01
GGCCCUAGAUGAGCACAAATT against Kcnh3 2.48
GCUCAGUCUCUUGGGUGGUTT against Cel 2.27
CCGAUUUCCACAUCUGUCATT against Fam104a -2.45
GGGAAAGAAUUGGAUUGAATT against N4bp2l1 -2.31
GGUGGUCUACCAGCAUUUGTT against Pde4dip 2.16
GCCAGUCAGAUGUACAGUCTT against Pbx1 3.28
GGUGGUCUCCUACAAUGCCTT against Olfr1451 2.3
GGAUUCCUCUAACACAUUUTT against Keg1 2.07
GGUUCUAUAGGGCUCCGAATT against Tmem179b 4.23
GAGCUCCUCUGCUUUCUCUTT against Ms4a6d -2.74
GGGCGAAAACCAUUCAAAUTT against Zfp112 3.38
GGCAUCGUCACCAAACUGUTT against Fgf11 -2.51
CCUUAAAAGUAACCACUGUTT against Slc6a6 2.38
GCUCAGUCAUGUGACCGCATT against Fbxl18 2.93
GGAGUUUUCAUGCCUACAATT against Odam 2.58
GGUCCAAGAGAAAUGUGUATT against Hacd4 -2.55
CGAUUGGUUGUUGUAGACATT against Abhd11 -2.56
CGGCAUUUGCUAAUGGUCGTT against Actl6a -2.79
GGGCCAUGAUAGGACACACTT against Nme4 2.97
